The results in this text go back to PubChem BioAssay (EPA / NIEHS).

Usually AC50 stands for the concentration at which the activity in the assay is half-maximal.

Read-out in assay [1]: glucuronosyltransferase (UGT1A1), UGT1A1 (gene 54658)
Kind of assay: CLD_UGT1A1_6hr: CellzDirect (CLD) Gene Expression Assay for glucuronosyltransferase (UGT1A1) at 6 hours (AID 2283672). Put shortly:
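Primary human hepatocytes from two donor preparations, dosed with fresh solutions in 0.2% DMSO, harvested at 6 h. UGT1A1 mRNA measured by qNPA chemiluminescence; induction fitted upward versus DMSO.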

Read-out in assay [2]: xenobiotic metabolism (CYP1A1), CYP1A1 (gene 1543)
Nature of the assay: CLD_CYP1A1_24hr: CellzDirect (CLD) Gene Expression Assay for xenobiotic metabolism (CYP1A1) at 24 hours (AID 2283673).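 Further: CYP1A1 mRNA level by quantitative nuclease protection with chemiluminescence.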 The procedure, abridged:
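Primary human hepatocytes dosed daily with fresh solutions in 0.2% DMSO vehicle. mRNA measured at 24 h by quantitative nuclease protection assay with chemiluminescence; gain-of-signal fit versus DMSO, with morphology-based cytotoxicity flags.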

Read-out in assay [3]: Cytochrome P450 2B6 (Homo sapiens) (UniProt P20813)
Nature of the assay: CLD_CYP2B6_6hr: CellzDirect (CLD) Gene Expression Assay for xenobiotic metabolism (CYP2B6) at 6 hours (AID 2283677).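 Further: actives raise CYP2B6 transcript above DMSO baseline so AC50 marks an inducer.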 Put shortly:
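Primary human hepatocytes dosed with chemicals at multiple concentrations, vehicle 0.2% DMSO; CYP2B6 mRNA induction measured 6 h after dosing by quantitative nuclease protection assay with chemiluminescence, gain of signal fitted relative to DMSO.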

Assay [4] in a line: CCTE_Padilla_ZF_144hpf_TERATOSCORE: (Legacy) CCTE's 144 Hour Post-fertilization zebrafish Assay Teratoscore, Padilla Lab (AID 2283679; active means hit-call score of the fitted dose curve at least 0.9, where 1 is the maximum; inactive means score below 0.9;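 further: zebrafish embryos with chorions exposed by immersion from 6-8 hpf to 5 dpf with daily renewal; teratogenicity score from eye scoring of death hatching and malformations at 144 hpf; higher score means more developmental defects relative to DMSO baseline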). Put shortly: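 Larvae scored by eye at 144 hpf for death, hatching and malformations after a day in clean Hanks'. Before that, daily-renewed exposure at 80 uM (0.4% DMSO, 26C) from roughly 6-8 hpf through 5 dpf, 4 embryos per chemical.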
Read-out in assay [5]: Cytochrome P450 3A4 (Homo sapiens) (UniProt P08684)
Nature of the assay: CLD_CYP3A4_6hr: CellzDirect (CLD) Gene Expression Assay for xenobiotic metabolism (CYP3A4) at 6 hours (AID 2283680). The procedure, abridged:
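Primary human hepatocytes (two donor preparations) dosed; CYP3A4 mRNA harvested at 6 h and quantified by qNPA chemiluminescence. Gain of signal fitted against 0.2% DMSO vehicle; cytotoxicity flagged by phase-contrast morphology.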

Read-out in assay [6]: Glyceraldehyde-3-phosphate dehydrogenase (Homo sapiens) (UniProt P04406)
Kind of assay: CLD_GAPDH_6hr: CellzDirect (CLD) Gene Expression Assay for Baseline Control (Glyceraldehyde 3-phosphate dehydrogenase) at 6 hours (AID 2283681).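 Further: active means increased signal relative to DMSO vehicle.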 The procedure, abridged: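 Primary human hepatocytes from two donor preparations, dosed at multiple concentrations with 0.2% DMSO vehicle; GAPDH mRNA measured 6 h after dosing by chemiluminescent quantitative nuclease protection assay (qNPA) on denatured lysates. Serves as background control; cytotoxicity annotated by morphology.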

Read-out in assay [7]: HMG-CoA synthase (HMGCS2), HMGCS2 (gene 3158)
Nature of the assay: CLD_HMGCS2_6hr: CellzDirect (CLD) Gene Expression Assay for HMG-CoA synthase (HMGCS2) at 6 hours (AID 2283682).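 Further: actives raise HMGCS2 transcript above the 0.2% DMSO vehicle baseline.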 Put shortly:
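Primary human hepatocytes dosed daily with fresh chemical, 0.2% DMSO vehicle; HMGCS2 mRNA measured at 6 h by qNPA chemiluminescence. Gain of signal fitted against DMSO; cytotoxicity flagged from phase-contrast morphology.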

Read-out in assay [8]: xenobiotic metabolism (CYP1A2), CYP1A2 (gene 1544)
Nature of the assay: CLD_CYP1A2_24hr: CellzDirect (CLD) Gene Expression Assay for xenobiotic metabolism (CYP1A2) at 24 hours (AID 2283683). The procedure, abridged:
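Primary human hepatocytes from two donor preparations dosed daily with multiple concentrations of chemical, 0.2% DMSO vehicle. CYP1A2 mRNA at 24 h quantified by qNPA chemiluminescence; gain of signal analyzed relative to DMSO. Cytotoxicity flagged by phase-contrast morphology.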

Read-out in assay [9]: ABC Transporter (ABCB1), ABCB1 (gene 5243)
Nature of the assay: CLD_ABCB1_24hr: CellzDirect (CLD) Gene Expression Assay for ABC Transporter (ABCB1) at 24 hours (AID 2283684). The procedure, abridged: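 Primary human hepatocytes, two donor preparations, dosed daily with fresh solutions; vehicle 0.2% DMSO; harvested at 24 h. ABCB1 mRNA measured by quantitative nuclease protection assay (chemiluminescence); morphology-based cytotoxicity annotated.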

Read-out in assay [10]: Cytochrome P450 2C19 (Homo sapiens) (UniProt P33261)
Nature of the assay: CLD_CYP2C19_24hr: CellzDirect (CLD) Gene Expression Assay for xenobiotic metabolism (CYP2C19) at 24 hours (AID 2283687).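 Further: activity means mRNA induction above DMSO vehicle baseline.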 Put shortly: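 Primary human hepatocytes (two donor preparations) dosed daily with fresh test chemical in 0.2% DMSO vehicle; CYP2C19 mRNA induction measured at 24 h by quantitative nuclease protection assay with chemiluminescence, fitted for gain of signal versus DMSO.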

Read-out in assay [11]: Cytochrome P450 2C9 (Homo sapiens) (UniProt P11712)
Nature of the assay: CLD_CYP2C9_24hr: CellzDirect (CLD) Gene Expression Assay for xenobiotic metabolism (CYP2C9) at 24 hours (AID 2283688). The procedure, abridged: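 Primary human hepatocytes from two donor preparations, dosed daily for two days at multiple concentrations; vehicle 0.2% DMSO. CYP2C9 mRNA induction at 24 h measured by qNPA chemiluminescence relative to DMSO; cytotoxicity annotated from morphology.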

Read-out in assay [12]: Cytochrome P450 3A4 (Homo sapiens) (UniProt P08684)
Nature of the assay: CLD_CYP3A4_24hr: CellzDirect (CLD) Gene Expression Assay for xenobiotic metabolism (CYP3A4) at 24 hours (AID 2283689). The procedure, abridged:
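Primary human hepatocytes from two donors dosed daily with fresh compound for two days, 0.2% DMSO vehicle. CYP3A4 mRNA at 24 hr by qNPA chemiluminescence; gain-of-signal fit versus DMSO, cytotoxicity flagged by morphology.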

Read-out in assay [13]: organic anion transporter (SLCO1B1), SLCO1B1 (gene 10599)
Kind of assay: CLD_SLCO1B1_24hr: CellzDirect (CLD) Gene Expression Assay for organic anion transporter (SLCO1B1) at 24 hours (AID 2283690). The procedure, abridged:
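Primary human hepatocytes (two donor preparations) dosed daily for two days with chemicals at multiple concentrations, 0.2% DMSO vehicle. SLCO1B1 mRNA at 24 h measured by qNPA chemiluminescence; induction fitted relative to DMSO.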

Read-out in assay [14]: HMG-CoA synthase (HMGCS2), HMGCS2 (gene 3158)
Kind of assay: CLD_HMGCS2_24hr: CellzDirect (CLD) Gene Expression Assay for HMG-CoA synthase (HMGCS2) at 24 hours (AID 2283691). The procedure, abridged:
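Primary human hepatocytes from two donor preparations, dosed daily with fresh solutions; vehicle 0.2% DMSO, 24 h harvest. HMGCS2 mRNA quantified by qNPA with S1 nuclease digestion and chemiluminescence; gain fitted versus DMSO, cytotoxicity annotated by morphology.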

Read-out in assay [15]: alkyl and aryl transferase (GSTA2), GSTA2 (gene 2939)
Kind of assay: CLD_GSTA2_24hr: CellzDirect (CLD) Gene Expression Assay for alkyl and aryl transferase (GSTA2) at 24 hours (AID 2283693). The procedure, abridged: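 Primary human hepatocytes (two donor preparations) dosed daily for two days with chemicals at multiple concentrations (vehicle 0.2% DMSO); GSTA2 mRNA at 24 h measured by qNPA chemiluminescence, gain-of-signal versus DMSO.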

Read-out in assay [16]: Cytochrome P450 2B6 (Homo sapiens) (UniProt P20813)
Nature of the assay: CLD_CYP2B6_48hr: CellzDirect (CLD) Gene Expression Assay for xenobiotic metabolism (CYP2B6) at 48 hours (AID 2283699).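 Further: actives raise transcript level above DMSO so potency reflects induction.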 The procedure, abridged: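 Primary human hepatocytes dosed daily for two days over multiple concentrations, 0.2% DMSO vehicle; CYP2B6 mRNA quantified at 48 h by qNPA chemiluminescence. Induction fitted as gain of signal versus DMSO; cytotoxicity annotated by morphology.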

Read-out in assay [17]: Cytochrome P450 2C19 (Homo sapiens) (UniProt P33261)
Nature of the assay: CLD_CYP2C19_6hr: CellzDirect (CLD) Gene Expression Assay for xenobiotic metabolism (CYP2C19) at 6 hours (AID 2283678). The procedure, abridged: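 Primary human hepatocytes from two donor preparations were dosed daily, with 0.2% DMSO as vehicle, and harvested 6 h after dosing. CYP2C19 mRNA induction was measured by qNPA chemiluminescence and fitted as gain of signal against DMSO.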

Read-out in assay [18]: ABC Transporter (ABCB1), ABCB1 (gene 5243)
Kind of assay: CLD_ABCB1_48hr: CellzDirect (CLD) Gene Expression Assay for ABC Transporter (ABCB1) at 48 hours (AID 2283695). Put shortly:
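Primary human hepatocytes from two donor preparations dosed daily on two consecutive days with 0.2% DMSO vehicle. Harvest at 48 h. ABCB1 mRNA quantified by qNPA with chemiluminescence and fitted for gain of signal versus DMSO.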

Read-out in assay [19]: glucuronosyltransferase (UGT1A1), UGT1A1 (gene 54658)
Kind of assay: CLD_UGT1A1_24hr: CellzDirect (CLD) Gene Expression Assay for glucuronosyltransferase (UGT1A1) at 24 hours (AID 2283696). The procedure, abridged:
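Primary human hepatocytes from two donor preparations were dosed (0.2% DMSO vehicle) and harvested at 24 h; UGT1A1 mRNA induction was quantified by chemiluminescent qNPA, fitted as gain relative to DMSO.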

SMILES strings stand for the structures. Several values for one entry are separate records, joined by “and”; a condition that tells them apart may be missing. Equal values may be shown once. Records with an inconclusive call do not appear. Some structures have more than one record in an assay (separate samples or runs), and their calls can disagree. Activity calls are given as the source filed them. How the source made its calls, unless noted: active means hit-call score of the fitted dose curve at least 0.9, where 1 is the maximum; inconclusive means response in the unintended direction; inactive means score below 0.9.

Cytochrome P450 2C19 (Homo sapiens), sequence (P33261 whole entry, looked up): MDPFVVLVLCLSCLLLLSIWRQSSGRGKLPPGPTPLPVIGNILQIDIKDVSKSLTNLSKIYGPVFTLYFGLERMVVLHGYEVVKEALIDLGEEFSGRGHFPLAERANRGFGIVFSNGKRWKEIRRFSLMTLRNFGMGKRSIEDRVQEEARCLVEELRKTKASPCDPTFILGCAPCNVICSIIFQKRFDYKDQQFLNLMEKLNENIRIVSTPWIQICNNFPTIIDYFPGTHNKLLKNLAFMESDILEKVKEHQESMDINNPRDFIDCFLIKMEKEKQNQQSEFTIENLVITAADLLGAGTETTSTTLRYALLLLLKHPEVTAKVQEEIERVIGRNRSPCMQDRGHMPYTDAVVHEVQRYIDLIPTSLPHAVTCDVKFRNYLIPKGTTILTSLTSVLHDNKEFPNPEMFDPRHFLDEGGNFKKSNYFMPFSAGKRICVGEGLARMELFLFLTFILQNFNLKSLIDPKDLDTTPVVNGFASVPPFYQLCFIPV
Glyceraldehyde-3-phosphate dehydrogenase (Homo sapiens), sequence (P04406 whole entry, looked up): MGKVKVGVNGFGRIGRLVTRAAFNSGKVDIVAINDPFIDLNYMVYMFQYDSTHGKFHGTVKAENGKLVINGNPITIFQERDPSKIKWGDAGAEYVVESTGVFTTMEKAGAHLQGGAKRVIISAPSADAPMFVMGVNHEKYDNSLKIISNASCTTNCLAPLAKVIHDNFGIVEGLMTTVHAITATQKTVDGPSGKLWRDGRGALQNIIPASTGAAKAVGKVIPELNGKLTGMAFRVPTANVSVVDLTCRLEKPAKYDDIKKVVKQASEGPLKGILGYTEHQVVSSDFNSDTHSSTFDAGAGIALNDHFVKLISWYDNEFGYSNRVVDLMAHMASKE
Cytochrome P450 3A4 (Homo sapiens), sequence (P08684 whole entry, looked up): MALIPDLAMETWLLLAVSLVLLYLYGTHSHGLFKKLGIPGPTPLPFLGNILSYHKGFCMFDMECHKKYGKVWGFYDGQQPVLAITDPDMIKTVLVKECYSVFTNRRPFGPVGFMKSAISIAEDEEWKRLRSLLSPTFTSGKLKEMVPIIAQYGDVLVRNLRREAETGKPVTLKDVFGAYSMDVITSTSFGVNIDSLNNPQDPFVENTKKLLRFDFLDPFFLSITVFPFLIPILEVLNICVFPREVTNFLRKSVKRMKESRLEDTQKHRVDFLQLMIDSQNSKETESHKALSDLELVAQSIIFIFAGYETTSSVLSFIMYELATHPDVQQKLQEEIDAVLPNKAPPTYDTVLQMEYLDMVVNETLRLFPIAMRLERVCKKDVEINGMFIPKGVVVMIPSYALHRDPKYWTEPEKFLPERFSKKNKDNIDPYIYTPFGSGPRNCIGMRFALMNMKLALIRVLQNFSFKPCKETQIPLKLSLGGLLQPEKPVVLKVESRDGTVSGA

Turning to `CCOC(=O)CC(SP(=S)(OC)OC)C(=O)OCC` (centres undefined), the call in [1], in [2], in assay [3], in [5], in assay [6] and in assay [7] was inactive. Besides, the call in assay [9], in assay [10], in [11], in assay [12], in assay [13] and in assay [14] was inactive. For the same compound, the call in assay [15] and in assay [16] was inactive. Further, the AC50 was 27.3 µM (active) in [4] and 8.3 µM (active) in assay [8].
With `COC(=O)C(C)Oc1ccc(Oc2ccc(Cl)cc2Cl)cc1` (centres undefined), the compound was classed as inactive in [1], in assay [2], in assay [3], in assay [17], in [5] and in [6]. The outcome in [7], in [8], in assay [9], in assay [10], in assay [11] and in assay [12] was inactive. For the same compound, the compound was classed as inactive in assay [13], in [14], in assay [15], in [18], in [19] and in assay [16]. In addition, the AC50 was 3.09 µM (active) and 7.54 µM (active) in assay [3]; 5.23 µM (active) in assay [4]; 5.43 µM (active) in assay [12]; 20 µM (active) in assay [16].
For `CCCCNC(=O)n1c(NC(=O)OC)nc2ccccc21`, the outcome in assay [1], in assay [17], in [6], in assay [9], in assay [10] and in [12] was inactive. In addition, the compound was called inactive in [15]. For the same compound, the AC50 is 20 µM (active) in [2], 4.17 µM (active) in [3], 1.29 µM (active) in assay [4] and 4.66 µM (active) in [8].
`CC(C)Oc1cc(-n2nc(C(C)(C)C)oc2=O)c(Cl)cc1Cl`: the compound was called inactive in [1], in assay [6] and in assay [9]. The AC50 was 4.05 µM (active) in assay [2]; 1.9 µM (active) in assay [3]; 9.05 µM (active) in assay [4]; 1.89 µM (active) in assay [5]; 4.14 µM (active) in [8]; 1.9 µM (active) in assay [12]. For the same compound, the AC50 in [16] was 2.67 µM (active).
With `CCOc1cc(Oc2ccc(C(F)(F)F)cc2Cl)ccc1[N+](=O)[O-]`, the outcome in assay [1], in assay [6], in assay [7] and in assay [13] was inactive. Also, the AC50 in [2] is 4.84 µM (active); in assay [3] it was 2.75 µM (active); in assay [4], 13 µM (active); in assay [5] it was 5.4 µM (active); in assay [8], 5.69 µM (active); in assay [12], 20 µM (active). For the same compound, in assay [16], the AC50 is 1.83 µM (active).
Take `CCOP(=S)(OCC)SCn1c(=O)oc2cc(Cl)ccc21`: the compound was classed as inactive in [1], in assay [17], in assay [7] and in assay [12]. Further, the AC50 in [2] was 5.28 µM (active); in [3] it was 1.61 µM (active); in assay [4] it was 13.5 µM (active); in assay [8], 3.97 µM (active); in assay [16], 1.06 µM (active).
